Experimental data from the supplement of paper PMC3545927.
The other results are listed elsewhere or left out. How many sequences the whole screen found active is unknown.

Target: furin, P09958
Test: furin cleavage Z-score vs untreated control; higher = more cleavage, active = 3.5 or more, inactive = 1 or less, 8 variable residues between constant flanks
Procedure, shortened: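 Read counts from sequencing released DNA gave abundance for each bead-bound 8-mer peptide–cDNA fusion cut by purified furin over 7.5, 15 or 30 min. The cleavage Z-score compares log counts with furin-free reactions after lowess adjustment and median absolute deviation scaling.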
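Also: purified furin at 1:10 enzyme:substrate in 50 mM HEPES pH 7.5.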

Chain of furin, P09958 (P09958 whole entry): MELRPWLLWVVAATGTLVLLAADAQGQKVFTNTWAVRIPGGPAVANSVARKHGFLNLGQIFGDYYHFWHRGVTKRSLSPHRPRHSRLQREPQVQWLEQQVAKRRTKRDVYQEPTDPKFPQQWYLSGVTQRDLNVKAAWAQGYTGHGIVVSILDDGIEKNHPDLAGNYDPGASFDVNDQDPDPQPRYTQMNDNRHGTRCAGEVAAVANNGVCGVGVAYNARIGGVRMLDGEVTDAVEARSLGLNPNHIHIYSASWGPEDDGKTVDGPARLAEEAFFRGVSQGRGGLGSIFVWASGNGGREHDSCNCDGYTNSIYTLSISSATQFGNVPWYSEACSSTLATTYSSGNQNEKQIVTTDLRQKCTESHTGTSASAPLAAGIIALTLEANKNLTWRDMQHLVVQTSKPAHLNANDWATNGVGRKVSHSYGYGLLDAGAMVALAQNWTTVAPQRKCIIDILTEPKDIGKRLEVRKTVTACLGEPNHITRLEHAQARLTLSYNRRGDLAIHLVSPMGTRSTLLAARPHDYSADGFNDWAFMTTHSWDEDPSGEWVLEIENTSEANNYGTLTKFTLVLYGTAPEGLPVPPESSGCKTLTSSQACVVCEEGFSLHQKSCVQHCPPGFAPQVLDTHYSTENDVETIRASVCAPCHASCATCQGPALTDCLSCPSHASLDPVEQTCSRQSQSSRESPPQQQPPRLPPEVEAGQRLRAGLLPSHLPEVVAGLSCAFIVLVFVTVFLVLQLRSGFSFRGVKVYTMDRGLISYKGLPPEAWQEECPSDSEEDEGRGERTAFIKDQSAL

Sequence	furin cleavage Z-score (7.5 min)	furin cleavage Z-score (15 min)	furin cleavage Z-score (30 min)
CAEITTPCSGAGNASASA [HC1964]	-1.53 (inactive)	-0.885 (inactive)	-1.78 (inactive)
CATTACSGSWAGNASASA [HC1863]	-0.8 (inactive)	-0.656 (inactive)	-0.444 (inactive)
CASHPCSAHLAGNASASA [HC2495]	1.02	0.719 (inactive)	0.0481 (inactive)
CAWRCRVARSAGNASASA [FS-897]	5.68 (active)	5.73 (active)	6.03 (active)
CASHAVVARSAGNASASA [FS-1080]	4.85 (active)	4.91 (active)	5.66 (active)
CAYLSRVARSAGNASASA [FS-738]	9.42 (active)	9.32 (active)	8.94 (active)
CASPPVVPQSAGNASASA [HC768]	-0.954 (inactive)	0.785 (inactive)	-0.882 (inactive)
CAAPPPSWDQAGNASASA [HC960]	-0.113 (inactive)	-0.447 (inactive)	-0.277 (inactive)
CALVILNAASAGNASASA [HC536]	1.04	-0.834 (inactive)	0.192 (inactive)
CAEAPCHRPSAGNASASA [HC2323]	0.662 (inactive)	-0.37 (inactive)	-0.247 (inactive)
CAMESCSQHLAGNASASA [HC1717]	0.437 (inactive)	1.13	-0.426 (inactive)
CATTPCSDSWAGNASASA [HC1891]	-1.12 (inactive)	-0.376 (inactive)	-2.36 (inactive)
CAMEKCSQHLAGNASASA [HC1714]	1.25	0.88 (inactive)	0.181 (inactive)
CALSIRDKRKAGNASASA [FS-136]	4.28 (active)	3.15	5.72 (active)
CALPQRLPRAAGNASASA [FS-1363]	10.1 (active)	7.22 (active)	9.33 (active)
CALSIRDARMAGNASASA [FS-1466]	-0.476 (inactive)	0.981 (inactive)	-0.151 (inactive)
CALPQDAVSRAGNASASA [HC899]	0.79 (inactive)	-0.97 (inactive)	-1.66 (inactive)
CALPARDKRKAGNASASA [FS-356]	3.1	4.69 (active)	4.42 (active)
CALPAPNYTFAGNASASA [HC1197]	0.169 (inactive)	-0.15 (inactive)	-0.727 (inactive)
CAIPARELRNAGNASASA [FS-254]	1.11	0.407 (inactive)	-8.8e-05 (inactive)
CAIPARMKRAAGNASASA [FS-599]	10.3 (active)	9.08 (active)	8.29 (active)
CALPQRAYALAGNASASA [HC562]	-0.111 (inactive)	0.523 (inactive)	0.909 (inactive)

Sequence	furin cleavage Z-score (7.5 min)	furin cleavage Z-score (15 min)	furin cleavage Z-score (30 min)
CASLTERLYVAGNASASA [HC1498]	-0.595 (inactive)	0.519 (inactive)	0.245 (inactive)
CATTPCSGSSAGNASASA [HC1937]	-1.48 (inactive)	-0.199 (inactive)	-0.0714 (inactive)
CAMALTLSPYAGNASASA [HC574]	-0.719 (inactive)	-0.267 (inactive)	0.328 (inactive)
CAGVEHRLEAAGNASASA [HC478]	-0.376 (inactive)	-1.52 (inactive)	-2.05 (inactive)
CALPNREDRAAGNASASA [FS-54]	0.255 (inactive)	-1.19 (inactive)	-1.7 (inactive)
CASDIRTEEAAGNASASA [HC1486]	0.515 (inactive)	-1.04 (inactive)	-1.3 (inactive)
CASPIRTPRAAGNASASA [FS-1083]	4.85 (active)	4.51 (active)	4.42 (active)
CALPARDKRAAGNASASA [FS-1026]	9.51 (active)	8.58 (active)	8.12 (active)
CALRMFERRSAGNASASA [FS-1367]	0.304 (inactive)	-0.351 (inactive)	0.543 (inactive)
CASRDRFRRSAGNASASA [FS-1282]	13 (active)	12.2 (active)	9.49 (active)
CASRSLSRRSAGNASASA [FS-1088]	8.82 (active)	10.1 (active)	7.4 (active)
CAIPSGFRRSAGNASASA [FS-339]	-0.371 (inactive)	-1.96 (inactive)	-0.569 (inactive)
CADMMEECSQAGNASASA [HC1806]	-0.946 (inactive)	-0.28 (inactive)	-0.569 (inactive)
CAAKVLVVLLAGNASASA [HC345]	-0.548 (inactive)	-0.603 (inactive)	0.816 (inactive)
CATHMRQMRSAGNASASA [FS-304]	5.44 (active)	7.85 (active)	7.29 (active)
CAAKSRQMRSAGNASASA [FS-321]	12.3 (active)	12.5 (active)	8.77 (active)
CAAKSRQRRQAGNASASA [FS-1583]	9.65 (active)	11 (active)	7.11 (active)
CANEKRQRRQAGNASASA [FS-552]	8.64 (active)	9.03 (active)	8.4 (active)
CAQALPVWARAGNASASA [HC1302]	-0.162 (inactive)	0.223 (inactive)	-0.716 (inactive)
CAATRDGKLPAGNASASA [HC284]	0.288 (inactive)	-1.04 (inactive)	0.353 (inactive)
CATMRIVGPRAGNASASA [HC1182]	0.31 (inactive)	1.38	0.463 (inactive)
CATTRCSGSWAGNASASA [HC1873]	-2.28 (inactive)	-0.493 (inactive)	-0.341 (inactive)
